# From PubChem BioAssay
# Autophagy HCS = alters autophagy in cells; MEF GFP-LC3 puncta imaging; test concentration mostly 10 µM; calls only at 10 µM (by protocol); hit rate 0.98% among 190,000; AID 463193;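 active means percentage of spot-positive cells more than 3 SD above its plate mean, without a fluorescence outlier flag or 80% toxicity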;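 further: spot-positive cell cutoff set from DMSO-treated cells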
# L major viab = inhibitors of Leishmania major promastigote growth; AID 1063; inhibition, % at 10 µM; Leishmania major promastigotes, resazurin fluorescence viability; hit rate 9% among 200,000; in the data active means inhibition above about 50%;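 further: promastigotes grown with compound for 44 hours at 28 °C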
# Ins promoter up = MIN6 insulin promoter up-regulation. hit rate 0.3% among 190,000. z-score at 5 µM. MIN6 insulin promoter-GFP reporter, high-content imaging; stronger effect = higher value;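 active means z-score above 3 at 5 µM with at least 500 cells counted in the well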
# WT yeast gro inh = growth inhibition of WT yeast, mitochondrial fusion screen; hit rate 2.1% among 190,000; inhibition, % at 10 µM; mitochondrial fusion phenotypic screen, WT strain; in the data active means inhibition above about 58%; tested in S. cerevisiae
# Insulin prom inh = TRM-6 insulin promoter activity inhibition; inhibition, % at 2 µM; hit rate 0.9% among 130,000; AID 1273; TRM-6 cells (human fetal islet line), insulin promoter-eGFP reporter, imaging; reporter expression induced with tamoxifen;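 active means inhibition above the mean plus 3 SD, with well images judged a real hit on visual review, cut at about 60% in these data, passing the limit was not always enough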
# An asterisk follows results filed as active; i = inactive; ? = inconclusive; . = no result given; + = active, no number. Sampled rows, rich in hits. Any-hit rate of the full collection: about 11%.
SMILES,Autophagy HCS,L major viab,Ins promoter up,WT yeast gro inh,Insulin prom inh
CC1=Cc2ccccc2C(C#N)N1C(=O)c1ccccc1 (centres undefined),i,11,0.23,-12,.
COc1ccc(/C=N/N=C2/NC(=O)CC(C(=O)O)S2)cc1 (centres undefined),i,58*,0.06,-10,7
CC1CN=C(N(C(=S)Nc2ccccc2)c2cccc(C(F)(F)F)c2)S1 (centres undefined),.,.,-0.61,.,.
CC(=O)Nc1ccc(S(=O)(=O)n2cnc3cc(C)c(C)cc32)cc1,i,67*,0.13,8,.
O=[N+]([O-])c1cccc(/C=N/n2c(-c3cccnc3)n[nH]c2=S)c1,i,55*,0.03,-6,8
Cc1ccccc1C(=O)NC1CCN(Cc2nnnn2CCc2ccccc2)CC1,i,2,-0.67,5,0
COC(=O)c1sccc1NC(=O)C12CC3CC(CC(C3)C1)C2,i,-2,.,.,48
O=C(CSc1ncnc2c1cnn2-c1ccc(Cl)cc1)NCc1ccc2c(c1)OCO2,i,52*,0.01,-5,11
Cc1no[n+]([O-])c1COc1ccc(/C=N/n2nnnc2N)cc1,i,57*,-0.45,-12,0
CCN(CC)S(=O)(=O)c1ccc(NC(=O)c2cc(-c3ccccc3)nc3ccccc23)cc1,i,2,0.63,6,.
Cn1c(C(O)c2ccccc2)nc(Cl)c1Cl (centres undefined),i,-5,.,-8,15
Oc1nc(Nc2cccc(Cl)c2)sc1/C=C1\C=Nc2ccccc21,i,-3,-1.2,79*,.
Cc1oc2c(c1C(=O)Nc1cccc(C(=O)O)c1)CCCC2,i,-6,.,-17,66*
COc1cccc(CC2(CO)CCCN(Cc3cn[nH]c3-c3ccccc3)C2)c1 (centres undefined),i,1,1.8,0,.
Cc1c(CCC(C)C)c(=O)n2c([nH]c3ccccc32)c1C#N,i,99*,0.26,84,-44
CC(C)c1ccccc1OCC(=O)NC1CCCc2ccccc21 (centres undefined),i,5,0.99,61*,.
O=S(Cc1ccc(Br)cc1)Cc1nnc(SCc2ccc(Br)cc2)n1-c1ccccc1 (centres undefined),i,5,-1.9,82*,-61
CCc1ccccc1N(CC)C(=O)CCc1nc(-c2ccc(C)cc2)no1,i,20,.,72*,4
CSc1nnc(C)c(=O)n1COC(=O)COc1ccc(Cl)cc1Cl,i,-6,-0.28,8,-8
O=S(=O)(Nc1nc2ccccc2nc1-[n+]1ccccc1)c1ccc(Cl)cc1,i,56*,0.65,-15,-37
Cc1ccc(C(=O)NCc2ccco2)cc1S(=O)(=O)Nc1cccc(C)c1C,i,16,0.45,8,14
N=c1c2c(-c3ccccc3)c(-c3ccccc3)n(Cc3ccco3)c2ncn1CCCn1ccnc1,i,100*,?,-8,-85
O=C(NNC(=O)C1CCC(C(=O)NNC(=O)c2cccs2)CC1)c1cccs1 (centres undefined),i,-3,-0.27,-15,.
CC(C)c1nnc(NC(=O)CCC(=O)NC2CCCc3ccccc32)s1 (centres undefined),i,2,0.76,-3,.
CC1CCCN(S(=O)(=O)c2ccc(C(=O)Nc3nnc(-c4ccccn4)o3)cc2)C1 (centres undefined),i,8,1.1,-4,7
SMILES,Autophagy HCS,L major viab,Ins promoter up,WT yeast gro inh,Insulin prom inh
COc1ccc(-c2nnc(-c3ccc(N)cc3)o2)cc1,i,100*,-0.33,20,31
CNC(=O)C(=O)Nc1nc(C23CC4CC(CC(C4)C2)C3)cs1,i,25,-0.96,-4,7
O=C(CSc1nnc(CCc2nc3ccccc3[nH]2)n1-c1ccccc1)NCc1ccco1,+,9,0.65,15,-42
Cc1ccc(-c2csc(NC(=O)COc3ccc(N(C)S(=O)(=O)c4ccc(C)cc4)cc3)n2)cc1,i,90*,-1.7,-15,3
COc1cccc(Oc2ccc(N/C=C/C(=O)C(C)(C)C)cc2)c1,i,-1,0.23,-12,75*
COc1cc(OC)c(-c2nn3c(-c4ccco4)nnc3s2)cc1OC,i,82*,-2.4,4,-44
O=C(O)CCC(=O)NCC(=O)c1ccc(F)cc1,.,.,1.2,.,.
CCCc1ccc(OCC(=O)Nc2cc(S(=O)(=O)CC)ccc2O)cc1,i,-15,0.13,1,.
CCn1c2ccccc2c2nnc(SCC(N)=O)nc21,i,4,0.07,36,29
O=C(O)CCC(=O)NCc1cn(-c2ccccc2)nc1-c1cccc(Br)c1,i,59*,0.01,1,15
Cc1cccc(N2CCN(C(=O)C3(S(=O)(=O)c4ccc(Cl)cc4)CC3)CC2)c1C,i,52*,-0.95,40,-53
COc1ccc(CCNC(=O)C2CCN(C(=O)c3ccc([N+](=O)[O-])cc3)CC2)cc1,i,4,-0.7,1,.
CCOC(=O)N1CCN(C(=O)c2sc3nc(-c4ccc(F)cc4)cn3c2C)CC1,i,1,-0.57,3,.
Cc1[nH]ccc(=O)c1Oc1ncc(C(F)(F)F)cc1Cl,i,16,-0.31,-1,23
c1ccc2c(C3=NNC(=NC4CC4)SC3)c[nH]c2c1,i,97*,1.1,-3,-8
CNC(=O)NC(=O)CSc1nnc(C(F)(F)F)n1C,i,-4,-0.53,-17,14
O=C(Nc1cccnc1)C1=NN(C2CCS(=O)(=O)C2)C(=O)CC1 (centres undefined),i,6,-0.51,-3,.
CC(=O)Nc1ccc(NC(=O)C2CCCN(c3ncccn3)C2)cc1 (centres undefined),i,-2,-0.06,-2,-3
Cc1cc(C)c2ccc(N)nc2c1O,i,99*,-0.81,5,.
Fc1ccc(NC(=S)NC2CC3CCCC(C2)N3Cc2cccs2)cc1 (centres undefined),i,94*,.,1,17
O=C(CCN1C(=O)S/C(=C\c2cccs2)C1=O)NC1=NCCS1,i,28,0.05,32,-30
Cc1ccc(SCc2cn3cccnc3n2)cc1,i,-8,1.6,32,23
CCN(C(=O)CN1CCN(c2ccc(O)cc2)CC1)c1c(N)n(Cc2ccccc2)c(=O)[nH]c1=O,i,-4,-0.4,-8,.
CN(C)c1ccc(/C=C2\C(=O)N(c3ccc([N+](=O)[O-])cc3)N=C2N2CCOCC2)cc1,i,80*,.,.,-12
O=C/C(=C\Nc1ccc(S(=O)(=O)CCO)cc1)c1nc2cc(Cl)ccc2o1,i,10,-0.38,-11,.
SMILES,Autophagy HCS,L major viab,Ins promoter up,WT yeast gro inh,Insulin prom inh
COc1cccc(C2C(C#N)=C(N)N(c3ncn[nH]3)C3=C2C(=O)CCC3)c1 (centres undefined),i,-10,0.31,-24,27
Cc1ccc(CNC(=O)CSCc2ccc(F)cc2)cc1,i,4,.,7,29
CCOc1ccc(OCC)c(NC(=O)CCCN2C(=S)NC(C)(C)CC2C)c1 (centres undefined),i,3,.,-23,-22
NC(=O)COC(=O)CSc1ccc2ccccc2c1,i,-2,0,-16,.
CCOC(=O)N1CCN(/C=C(\C#N)c2nc3ccccc3s2)CC1,+,7,.,-10,-7
COc1ccc(N(CC(=O)N2CCc3ccccc3C2)S(=O)(=O)c2c(C)nn(C)c2C)cc1,i,4,-0.69,10,.
